Experimental data taken from PubChem BioAssay (EPA / NIEHS).
Where “and” joins values, the source holds several entries; their conditions need not be identical. Equal entries are not always repeated. Records with an inconclusive call do not appear. A structure can be active in one record and inactive in another. Calls of active or inactive are those of the source. Rule for the calls, unless noted: active = hit-call score of the fitted dose curve at least 0.9, where 1 is the maximum; inconclusive = response in the unintended direction; inactive = score below 0.9.

Experiments:
[1] = target: human Peripheral-type Benzodiazepine Receptor (PBR), TSPO (gene 706) (UniProt P30536); experiment: NVS_MP_hPBR: NovaScreen (NVS) Membrane Protein Assay for human Peripheral-type Benzodiazepine Receptor (PBR) (AID 2283331);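 note: hits reduce radioligand binding relative to DMSO baseline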
Outline: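 Scintillation counts of filter-bound radioligand served as read-out after 1 h chemical dosing of human colonic membrane preparations. Activity was scored as signal loss against DMSO; initial duplicates at 25 uM, confirmatory concentration series afterward.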

[2] = target: Estrogen receptor (Homo sapiens) (UniProt P03372); experiment: OT_ER_ERaERa_1440: Odyssey Thera (OT) 24-hour HEK293T Protein-Complementation Assay for Estrogen Receptor-alpha/-alpha Homodimer (AID 2283349);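 note: hits raise fluorescence above DMSO for agonists and antagonists alike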
Outline: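 Protein-fragment complementation between two human ERα ligand-binding domains (aa 310-547) in stably transfected HEK293T cells was monitored after 24 h treatment, using fluorescence intensity relative to vehicle controls.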

[3] = target: Estrogen receptor (Homo sapiens) (UniProt P03372); experiment: OT_ER_ERaERa_0480: Odyssey Thera (OT) 8-hour HEK293T Protein-Complementation Assay for Estrogen Receptor-alpha/-alpha Homodimer (AID 2283351);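 note: rise in fluorescence from reassembled reporter fragments on ERα LBD homodimer in nucleus or whole cell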
Outline: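 HEK293T cells stably expressing the human ERα ligand-binding domain (aa 310-547) as a homodimer PCA were dosed with compound for 8 h. Gain of fluorescence intensity versus DMSO vehicle was read by laser scanning cytometry.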

[4] = target: Estrogen receptor (Homo sapiens) + Estrogen receptor beta (Homo sapiens) (UniProt P03372+Q92731); experiment: OT_ER_ERaERb_0480: Odyssey Thera (OT) 8-hour HEK293T Protein-Complementation Assay for Estrogen Receptor-alpha/-beta Heterodimer (AID 2283352)
Outline: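 HEK293T protein-fragment complementation assay of ER-alpha/ER-beta LBD heterodimerisation, read 8 h after dosing. Mean nuclear/cytoplasmic fluorescence intensity measured by laser scanning cytometry; gain of signal fitted relative to DMSO.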

[5] = target: rat Thyrotropin Releasing Hormone Receptor (TRH), Trhr (gene 25570) (UniProt Q01717); experiment: NVS_GPCR_rTRH: NovaScreen (NVS) G Protein-Coupled Receptor Assay for rat Thyrotropin Releasing Hormone Receptor (TRH) (AID 2283329);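 note: hit means lower bound tracer signal versus DMSO baseline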
Outline: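 Rat forebrain membrane prep, radioligand displacement, filter scintillation readout at 4 h. Single conc 25 uM, duplicate; actives retested as concentration series. DMSO = negative control/baseline.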

[6] = target: rat Peripheral-type Benzodiazepine Receptor (PBR), Tspo (gene 24230) (UniProt P16257); experiment: NVS_MP_rPBR: NovaScreen (NVS) Membrane Protein Assay for rat Peripheral-type Benzodiazepine Receptor (PBR) (AID 2283335)
Outline: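 Radioligand displacement, rat kidney membrane prep, 1 h exposure, filter-based scintillation read; DMSO baseline, loss-of-signal scored. Primary screen at 25 uM in duplicate, actives followed up in concentration series.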

[7] = target: human Constitutive Androstane Receptor (CAR), NR1I3 (gene 9970) (UniProt Q14994); experiment: NVS_NR_hCAR_Antagonist: NovaScreen (NVS) Nuclear Receptor Binding Assay for human Constitutive Androstane Receptor Antagonism (CAR) (AID 2283344)
Outline: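 Cell-free TR-FRET binding read 1 h after dosing, antagonist mode; loss of signal versus DMSO baseline. Primary screen in duplicate at a single 25 uM; actives retested in concentration series.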

[8] = target: chimpanzee Androgen Receptor (AR), AR (gene 747460) (UniProt O97775); experiment: NVS_NR_cAR: NovaScreen (NVS) Nuclear Receptor Binding Assay for chimpanzee Androgen Receptor (AR) (AID 2283346);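 note: radioligand displacement from AR measured by scintillation counting in a cell-free assay; a loss of bound radioligand signal versus DMSO counts as binding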
Outline: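 Cell-free competition binding with insect-cell (Sf9/Sf21) extracted chimpanzee AR; scintillation signal from lysate at 72 h. Screened in duplicate at 25 uM, then concentration-response for actives; fitting relative to DMSO.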

[9] = target: Estrogen receptor (Homo sapiens) (UniProt P03372); experiment: NVS_NR_hER: NovaScreen (NVS) Nuclear Receptor Binding Assay for human Estrogen Receptor (ER) (AID 2283348)
Outline: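 Scintillation signal from bound radioligand was measured 18 hours after chemical addition to cell-free MCF7 protein extracts, with DMSO as baseline. Activity was scored as signal loss; compounds ran first at 25 uM in duplicate.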

[10] = target: Voltage-gated inwardly rectifying potassium channel KCNH2 (Homo sapiens) (UniProt Q12809); experiment: NVS_IC_hKhERGCh: NovaScreen (NVS) Ion Channel Assay for human Potassium Channel ERG (KhERGCh) (AID 2283333)
Outline: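 Cell-free radioligand competition binding on hERG protein extracted from CHO cells, read by filter-based scintillation counting 0.75 h after dosing. Primary screen at 25 uM in duplicate, actives followed in concentration series. Signal loss fitted versus DMSO.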

[11] = NVS_IC_rCaBTZCHL: NovaScreen (NVS) Ion Channel Assay for Calcium Channel, Type L, Benzothiazepine Site (CaBTZCHL) (AID 2283337)
Outline: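 Radioligand binding to the benzothiazepine site of L-type Ca channels in rat cortical membranes (cell-free), 1.5 h after dosing; filter-based scintillation counting. Loss of signal relative to DMSO baseline; primary single-concentration screen at 25 uM, actives then run in concentration series.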

[12] = target: bovine Gamma-Aminobutyric Acid Type A Receptor Agonist (GABAR Agonist), GABRA1 (gene 780973) (UniProt P08219); experiment: NVS_LGIC_bGABAR_Agonist: NovaScreen (NVS) Ligand-Gated Ion Channel Assay for bovine Gamma-Aminobutyric Acid Type A Receptor Agonist (GABAR Agonist) (AID 2283338)
Outline: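 Radioligand binding to bovine cerebellar membranes in agonist format, read by filter-based scintillation counting after 1 h. Primary screen in duplicate at 25 uM, with actives followed in concentration series. Gain of signal versus DMSO.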

[13] = target: Small conductance calcium-activated potassium channel protein 1 (Rattus norvegicus) (UniProt P70606); experiment: NVS_IC_rKCaCh: NovaScreen (NVS) Ion Channel Assay for rat Potassium Channel, Ca2+ Act., VI (KCaCh) (AID 2283336)
Outline: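 Radioligand binding to rat forebrain membranes, cell-free, read 1 hour after dosing by filter-based scintillation counting. Compounds first run in duplicate at 25 uM, actives then in concentration series; loss of signal vs DMSO indicates displacement.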

[14] = target: rat Glutamate, MK-801 Agonist Site (GluNMDA_MK801), Grin1 (gene 24408) (UniProt P35439); experiment: NVS_LGIC_rGluNMDA_MK801_Agonist: NovaScreen (NVS) Ligand-Gated Ion Channel Assay for rat Glutamate, MK-801 Agonist Site (GluNMDA_MK801) (AID 2283340)
Outline: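 Radioligand binding at MK-801 site in rat forebrain membranes, 1.5 h incubation, filter-based scintillation counting. Initially 25 uM in duplicate; actives then run in concentration-response up to 50 uM, fitted for gain of signal versus DMSO.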

[15] = target: rat Glycine Receptor, Strychnine-sensitive (GlyRStrySens), Glra1 (gene 25674) (UniProt P07727); experiment: NVS_LGIC_rGlyRStrySens: NovaScreen (NVS) Ligand-Gated Ion Channel Assay for rat Glycine Receptor, Strychnine-sensitive (GlyRStrySens) (AID 2283341)
Outline: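 Radioligand displacement on rat spinal cord membranes, 1 hr, filter scintillation read-out. Single-concentration duplicate screen at 25 uM; chemicals meeting threshold (e.g., 30% inhibition) rerun in concentration-response up to 50 uM. Loss of binding fitted versus DMSO.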

NCBI gene 100848466 = experiment: NVS_NR_bPR: NovaScreen (NVS) Nuclear Receptor Binding Assay for bovine Progextron Receptor (PR) (AID 2283343);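 for AC50: actives lower bound radioligand signal below DMSO meaning displacement of the label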
Outline: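 Membranes from bovine uterus; radiolabelled ligand plus test chemical; 18 h; scintillation read-out. Activity = signal loss vs DMSO. Primary: 25 uM, duplicate; secondary: concentration series.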

[16] = target: Glutamate receptor ionotropic, kainate 1 (Rattus norvegicus) (UniProt P22756); experiment: NVS_IC_rKAR: NovaScreen (NVS) Ion Channel Assay for rat Kainic Acid Receptors (KAR) (AID 2283334; active = hit-call score of the fitted dose curve at least 0.9, where 1 is the maximum; inactive = score below 0.9)
Outline: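 Radioligand displacement binding using rat forebrain membranes, 1 h incubation, filter-based scintillation counting. Screened in duplicate at 25 uM, with actives retested in concentration-response up to 50 uM; fitted against DMSO.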

[17] = target: Bile acid receptor (Homo sapiens) (UniProt Q96RI1); experiment: NVS_NR_hFXR_Antagonist: NovaScreen (NVS) Nuclear Receptor Binding Assay for human Farnesoid X Receptor Antagonism (FXR) (AID 2283350)
Outline: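 Cell-free TR-FRET ligand-binding read-out on human FXR (NR1H4) in antagonist mode, measured 1 h after dosing. Primary screen in duplicate at 25 uM, actives retested in concentration series; signal loss scored versus DMSO.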

[18] = target: human Constitutive Androstane Receptor (CAR), NR1I3 (gene 9970) (UniProt Q14994); experiment: NVS_NR_hCAR_Agonist: NovaScreen (NVS) Nuclear Receptor Binding Assay for human Constitutive Androstane Receptor Agonism (CAR) (AID 2283328)
Outline: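 Cell-free TR-FRET binding readout with extracted human CAR protein, read 1 h after dosing. Gain of signal fitted against DMSO baseline. Single-concentration duplicates at 25 uM, then concentration-response up to 50 uM for actives.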

Measured: AC50

Sequence of Voltage-gated inwardly rectifying potassium channel KCNH2 (Homo sapiens) (Q12809 whole entry, looked up): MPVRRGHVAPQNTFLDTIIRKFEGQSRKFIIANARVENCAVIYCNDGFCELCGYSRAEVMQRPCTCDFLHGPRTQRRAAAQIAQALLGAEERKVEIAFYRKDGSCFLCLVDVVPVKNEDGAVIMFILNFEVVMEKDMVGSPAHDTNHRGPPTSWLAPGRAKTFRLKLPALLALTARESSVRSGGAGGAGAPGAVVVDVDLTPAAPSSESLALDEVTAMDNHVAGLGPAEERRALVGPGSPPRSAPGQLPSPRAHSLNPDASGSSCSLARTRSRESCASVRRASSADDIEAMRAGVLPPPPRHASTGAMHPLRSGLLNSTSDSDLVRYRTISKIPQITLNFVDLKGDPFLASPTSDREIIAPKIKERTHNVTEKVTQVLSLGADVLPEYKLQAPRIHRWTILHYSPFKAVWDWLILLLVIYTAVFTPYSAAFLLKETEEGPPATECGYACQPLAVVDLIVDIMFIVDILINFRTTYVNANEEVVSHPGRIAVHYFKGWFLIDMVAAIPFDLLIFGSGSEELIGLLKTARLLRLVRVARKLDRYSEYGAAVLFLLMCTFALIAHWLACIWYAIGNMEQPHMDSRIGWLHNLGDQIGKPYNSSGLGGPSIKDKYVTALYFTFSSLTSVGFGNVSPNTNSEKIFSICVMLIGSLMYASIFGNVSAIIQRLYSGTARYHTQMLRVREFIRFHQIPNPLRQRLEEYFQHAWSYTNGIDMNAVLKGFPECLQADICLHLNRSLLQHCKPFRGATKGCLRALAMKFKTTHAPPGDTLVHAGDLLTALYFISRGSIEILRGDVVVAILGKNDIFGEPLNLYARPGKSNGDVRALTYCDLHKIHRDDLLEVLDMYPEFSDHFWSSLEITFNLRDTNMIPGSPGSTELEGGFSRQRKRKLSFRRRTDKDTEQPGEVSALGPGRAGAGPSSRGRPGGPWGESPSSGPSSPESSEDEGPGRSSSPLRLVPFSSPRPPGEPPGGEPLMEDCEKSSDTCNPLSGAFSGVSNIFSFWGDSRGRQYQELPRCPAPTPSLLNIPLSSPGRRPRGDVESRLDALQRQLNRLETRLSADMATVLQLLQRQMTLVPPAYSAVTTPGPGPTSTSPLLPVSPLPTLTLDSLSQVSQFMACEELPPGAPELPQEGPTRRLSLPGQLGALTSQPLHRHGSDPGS
Sequence of chimpanzee Androgen Receptor (AR), AR (gene 747460) (O97775 whole entry, looked up): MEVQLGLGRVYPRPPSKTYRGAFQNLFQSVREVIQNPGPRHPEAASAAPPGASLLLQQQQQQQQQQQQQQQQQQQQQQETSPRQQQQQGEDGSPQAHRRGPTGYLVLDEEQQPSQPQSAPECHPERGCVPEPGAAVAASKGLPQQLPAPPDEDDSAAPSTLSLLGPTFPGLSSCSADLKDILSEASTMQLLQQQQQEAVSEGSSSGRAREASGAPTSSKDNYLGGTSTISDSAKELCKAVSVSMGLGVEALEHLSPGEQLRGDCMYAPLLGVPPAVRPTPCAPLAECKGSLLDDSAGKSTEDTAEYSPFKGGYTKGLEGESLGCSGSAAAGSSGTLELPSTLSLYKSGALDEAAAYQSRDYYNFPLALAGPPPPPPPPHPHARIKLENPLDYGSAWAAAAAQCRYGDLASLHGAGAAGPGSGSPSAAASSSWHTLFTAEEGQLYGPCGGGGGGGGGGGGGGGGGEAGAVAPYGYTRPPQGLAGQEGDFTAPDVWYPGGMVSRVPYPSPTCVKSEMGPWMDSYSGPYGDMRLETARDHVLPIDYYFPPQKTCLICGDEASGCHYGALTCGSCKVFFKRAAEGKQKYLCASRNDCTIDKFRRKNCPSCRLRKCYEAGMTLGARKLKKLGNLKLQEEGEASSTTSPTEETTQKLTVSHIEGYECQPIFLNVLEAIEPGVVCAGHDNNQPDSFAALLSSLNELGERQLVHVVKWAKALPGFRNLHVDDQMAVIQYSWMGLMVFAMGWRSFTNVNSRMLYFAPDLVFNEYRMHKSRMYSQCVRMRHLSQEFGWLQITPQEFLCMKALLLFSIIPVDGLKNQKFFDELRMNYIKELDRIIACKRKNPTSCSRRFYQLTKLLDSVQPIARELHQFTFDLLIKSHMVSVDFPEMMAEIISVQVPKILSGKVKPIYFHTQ
Sequence of human Peripheral-type Benzodiazepine Receptor (PBR), TSPO (gene 706) (P30536 whole entry, looked up): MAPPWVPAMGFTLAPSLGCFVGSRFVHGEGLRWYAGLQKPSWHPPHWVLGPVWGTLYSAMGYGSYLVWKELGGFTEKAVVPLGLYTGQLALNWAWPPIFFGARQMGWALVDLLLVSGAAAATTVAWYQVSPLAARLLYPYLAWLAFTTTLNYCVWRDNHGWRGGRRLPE
Sequence of rat Thyrotropin Releasing Hormone Receptor (TRH), Trhr (gene 25570) (Q01717 whole entry, looked up): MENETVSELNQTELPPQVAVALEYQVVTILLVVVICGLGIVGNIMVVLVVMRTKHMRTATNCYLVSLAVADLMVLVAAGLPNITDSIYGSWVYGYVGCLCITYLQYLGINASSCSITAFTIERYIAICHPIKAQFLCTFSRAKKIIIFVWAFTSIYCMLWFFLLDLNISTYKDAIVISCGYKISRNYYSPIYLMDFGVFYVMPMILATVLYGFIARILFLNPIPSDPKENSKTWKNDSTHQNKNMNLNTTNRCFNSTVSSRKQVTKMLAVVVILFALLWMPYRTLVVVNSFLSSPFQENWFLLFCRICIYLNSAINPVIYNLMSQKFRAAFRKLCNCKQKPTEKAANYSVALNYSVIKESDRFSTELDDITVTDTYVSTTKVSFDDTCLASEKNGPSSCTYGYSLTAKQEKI
Sequence of Bile acid receptor (Homo sapiens) (Q96RI1 whole entry, looked up): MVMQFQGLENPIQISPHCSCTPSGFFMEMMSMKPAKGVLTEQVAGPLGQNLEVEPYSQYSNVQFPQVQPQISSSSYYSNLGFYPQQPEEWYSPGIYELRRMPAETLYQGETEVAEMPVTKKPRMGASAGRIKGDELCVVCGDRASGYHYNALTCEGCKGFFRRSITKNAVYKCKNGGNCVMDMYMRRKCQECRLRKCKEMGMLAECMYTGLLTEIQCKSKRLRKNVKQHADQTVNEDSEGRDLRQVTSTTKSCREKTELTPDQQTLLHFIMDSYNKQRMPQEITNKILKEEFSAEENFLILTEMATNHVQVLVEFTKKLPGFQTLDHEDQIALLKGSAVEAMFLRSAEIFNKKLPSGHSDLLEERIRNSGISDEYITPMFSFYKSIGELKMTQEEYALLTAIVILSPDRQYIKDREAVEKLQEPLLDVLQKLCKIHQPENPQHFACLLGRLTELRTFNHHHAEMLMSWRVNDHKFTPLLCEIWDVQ
Sequence of human Constitutive Androstane Receptor (CAR), NR1I3 (gene 9970) (Q14994 whole entry, looked up): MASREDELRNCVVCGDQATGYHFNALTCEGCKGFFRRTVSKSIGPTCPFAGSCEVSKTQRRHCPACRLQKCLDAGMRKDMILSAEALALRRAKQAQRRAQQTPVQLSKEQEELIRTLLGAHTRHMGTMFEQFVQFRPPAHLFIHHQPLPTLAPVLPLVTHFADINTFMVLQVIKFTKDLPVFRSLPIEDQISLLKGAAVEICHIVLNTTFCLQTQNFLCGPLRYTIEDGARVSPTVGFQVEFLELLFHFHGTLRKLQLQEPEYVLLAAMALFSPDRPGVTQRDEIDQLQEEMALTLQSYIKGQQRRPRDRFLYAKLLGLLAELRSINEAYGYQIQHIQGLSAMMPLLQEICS
Sequence of Estrogen receptor (Homo sapiens) (P03372 whole entry, looked up, the tested form may be a part): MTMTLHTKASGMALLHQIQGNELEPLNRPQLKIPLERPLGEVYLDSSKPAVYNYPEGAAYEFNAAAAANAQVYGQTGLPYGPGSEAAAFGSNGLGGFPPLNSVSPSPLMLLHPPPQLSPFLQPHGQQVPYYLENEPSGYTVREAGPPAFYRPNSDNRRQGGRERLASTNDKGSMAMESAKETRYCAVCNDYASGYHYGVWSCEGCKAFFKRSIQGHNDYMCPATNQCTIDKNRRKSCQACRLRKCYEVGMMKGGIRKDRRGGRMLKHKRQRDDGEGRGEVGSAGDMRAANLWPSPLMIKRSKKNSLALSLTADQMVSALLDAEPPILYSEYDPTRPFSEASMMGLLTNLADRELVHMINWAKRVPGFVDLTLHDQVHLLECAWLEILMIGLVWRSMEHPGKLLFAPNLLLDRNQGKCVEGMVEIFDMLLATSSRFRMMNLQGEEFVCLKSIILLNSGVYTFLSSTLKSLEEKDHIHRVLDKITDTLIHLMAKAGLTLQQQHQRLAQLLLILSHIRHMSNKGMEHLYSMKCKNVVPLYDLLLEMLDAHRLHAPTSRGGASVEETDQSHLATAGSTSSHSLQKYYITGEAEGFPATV
Sequence of rat Peripheral-type Benzodiazepine Receptor (PBR), Tspo (gene 24230) (P16257 whole entry, looked up): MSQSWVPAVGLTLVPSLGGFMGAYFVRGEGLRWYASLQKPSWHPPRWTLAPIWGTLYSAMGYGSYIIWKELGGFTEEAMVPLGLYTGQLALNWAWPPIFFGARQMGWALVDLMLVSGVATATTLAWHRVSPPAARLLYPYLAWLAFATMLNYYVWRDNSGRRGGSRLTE
Sequence of bovine Gamma-Aminobutyric Acid Type A Receptor Agonist (GABAR Agonist), GABRA1 (gene 780973) (P08219 whole entry, looked up): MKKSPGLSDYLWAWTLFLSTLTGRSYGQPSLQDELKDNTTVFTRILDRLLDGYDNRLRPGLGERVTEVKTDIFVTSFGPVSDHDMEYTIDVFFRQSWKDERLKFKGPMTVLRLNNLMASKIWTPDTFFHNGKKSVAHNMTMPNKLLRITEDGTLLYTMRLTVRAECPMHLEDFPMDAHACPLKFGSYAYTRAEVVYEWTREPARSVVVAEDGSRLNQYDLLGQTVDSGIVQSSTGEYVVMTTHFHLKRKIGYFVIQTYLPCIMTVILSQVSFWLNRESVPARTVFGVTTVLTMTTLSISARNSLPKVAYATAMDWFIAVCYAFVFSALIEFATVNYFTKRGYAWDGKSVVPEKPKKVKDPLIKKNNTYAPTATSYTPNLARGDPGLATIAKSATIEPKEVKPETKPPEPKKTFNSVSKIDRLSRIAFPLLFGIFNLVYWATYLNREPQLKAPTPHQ

O=C(O)Cn1c(=O)n(Cc2ccc(Br)cc2F)c(=O)c2ccc(Cl)cc21
inactive: [1] | [2] | [3] | [4]

Cc1oc2c(NC(=O)c3c(Cl)cccc3Cl)cccc2c1C(C)(C)O
active: [1] 1.26 µM | [6] 2.5 µM | [7] 34.6 µM | [9] 13.6 µM
inactive: [5] | [8] | [2] | [3]

CCOC(=O)O[C@H](C)OC(=O)c1ccc2c(c1)cc(C(=O)NC1CCN(C(C)C)CC1)n2Cc1cc(-c2ccc(Cl)s2)on1
inactive: [9] | [2] | [3]
active: [10] 0.925 µM | [11] 9.12 µM | [12] 11.8 µM | [8] 17.8 µM

COc1ccc2cc(S(=O)(=O)N[C@H](CC(=O)N[C@H](Cc3ccc(CN4[C@H](C)CCC[C@@H]4C)cc3)C(=O)N(C)C(C)C)c3ccc4c(c3)OCO4)ccc2c1
inactive: [13] | [14] | [2] | [3]
active: [10] 1.21 µM | [11] 3.52 µM | [15] 0.128 µM | [8] 10.8 µM

CCCCCCCCOC(=O)c1cc(O)c(O)c(O)c1
active: [1] 0.439 µM | [6] 2.82 µM | [2] 14.4 µM | [3] 12.1 µM | [4] 11.9 µM
inactive: NCBI gene 100848466 | [9]

O=c1[nH]sc2ccccc12
inactive: [16] | [2] | [17] | [3]

CCN(CC)C(=O)c1cc(S(=O)(=O)Cc2ccccc2)c(N2CCC(c3ccccc3)CC2)cc1N(CC)CCN(C)C
active: [1] 3.31 µM | [10] 6.17 µM | [11] 0.214 µM | [8] 12.6 µM | [17] 10.1 µM
inactive: [12] | [7] | [2] | [3]

CC/C(=C(/CC)c1ccc(O)cc1)c1ccc(O)cc1
active: [1] 202 nM and 13.5 µM | [6] 20.8 µM and 25 µM and 1.49 µM | [11] 12.4 µM | NCBI gene 100848466 9.68 µM | [8] 12.6 µM
inactive: [1] | [8]

CCCC(=O)OCCC(C)C
inactive: [16] | [2] | [3]

Oc1ccc2ccccc2c1
inactive: [1]

Cc1c2ccccc2c(C)c2c1ccc1ccccc12
inactive: [18] | [7] | [8] | [9] | [2] | [3] | [4]
active: [1] 14.6 µM | [6] 1.69 µM | NCBI gene 100848466 9.4 µM

O=C1c2ccccc2C(=O)N1CCc1noc(-c2ccc(CN3CCCCCC3)s2)n1
inactive: [5] | [6] | [2] | [3]
active: [11] 7.22 µM

Cc1cc(F)ccc1-c1cc(N2CC[C@@H](O)[C@H]2CO)ncc1N(C)C(=O)C(C)(C)c1cc(C(F)(F)F)cc(C(F)(F)F)c1
inactive: [5] | [11] | [9] | [2] | [17] | [3] | [4]
active: [10] 7.95 µM | NCBI gene 100848466 11.3 µM

CC(O)CC(C)(C)O (configuration not stated)
inactive: [5]

CC[C@H](NC(=O)c1cc(F)ccc1NS(=O)(=O)c1cccc2cccnc12)c1ccccc1
inactive: [9] | [2] | [3] | [4]
active: [1] 0.246 µM | [6] 0.0869 µM

CN(C)c1ccc(C(=C2C=CC(=[N+](C)C)C=C2)c2ccc(N(C)C)cc2)cc1
active: [1] 1.4 µM | [10] 5.33 µM | [6] 5.36 µM | [11] 5.44 µM | NCBI gene 100848466 4.43 µM | [8] 17.7 µM
inactive: [9] | [2] | [3]

CN(C[C@@H](CC[N+]12CCC(C3CCCCC3)(CC1)CC2)c1ccc(Cl)c(Cl)c1)C(=O)c1cc(C(F)(F)F)cc(C(F)(F)F)c1
active: [6] 2.4 µM | [11] 1.48 µM | NCBI gene 100848466 41.5 µM | [9] 33 µM
inactive: [2] | [3]

CN(C)C(=O)C1(N2CCCCC2)CCN(CC[C@@]2(c3ccc(Cl)c(Cl)c3)CN(C(=O)c3ccccc3)CCO2)CC1
inactive: [13] | [14] | [7] | [9] | [2]
active: [10] 8.74 µM | [11] 0.27 µM | [8] 13.9 µM

NC(=O)c1nc(-c2cccc(-c3cc(F)ccc3OCC(F)(F)C(F)(F)F)c2)n[nH]1
inactive: [1] | [9] | [2] | [3]
active: [6] 5.7 µM

CC[C@@H]1C[C@H](N(Cc2cc(C(F)(F)F)cc(C(F)(F)F)c2)C(C)=O)c2cc(C(F)(F)F)ccc2N1C(=O)OC(C)C
inactive: [1] | [2]

CCCCCc1ccc(N)cc1
inactive: [5] | [8] | [9] | [2] | [3] | [4]
active: [3] 67 µM and 67.6 µM | [4] 46.8 µM and 40 µM and 53.9 µM
